# Assay results: the supplement of paper PMC9925115
# ± gives the uncertainty stated by the source.
# Key:
# [1] = tested on: FLX1; assay: cell viability z-score within plate (CellTiter-Glo), mean of 3 biological replicates; higher = higher viability relative to plate (less growth inhibition); conditions: 2 µM; time (hr): 120
# Experimental: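 FLX1 fibrolamellar carcinoma cells (DNAJB1-PRKACA fusion), 600 cells/well in 384-well plates, treated with a Selleck kinase inhibitor library (L1200) at 2 uM for 5 days (120 hr); viability by CellTiter-Glo. A z-score was computed within each plate and averaged over three biological replicates.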
# [2] = tested on: FLX1 + dox-induced PRKAR1A G325D; assay: difference in log2 fold change of viability vs plate median (dox-induced PRKAR1A G325D minus uninduced); higher = compound less effective when PKA is inhibited; conditions: concentration: not stated (2 or 5 uM); 5 days
# Experimental: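 For each plate a log2 fold change vs the plate median was derived, and the values without dox were subtracted from those with dox, averaged over three biological replicates.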
SMILES,cell viability z-score within plate [1],difference in log2 fold change of viability [2]
CNc1nc(Nc2cn(C(C)(C)C#N)nc2C)ncc1C(F)(F)F,0.707 ± 0.76,0.145
CCc1cnn2c(NCc3ccc[n+]([O-])c3)cc(N3CCCC[C@H]3CCO)nc12,0.031 ± 0.76,0.265
CN(C)C/C=C/C(=O)Nc1cc2c(Nc3ccc(F)c(Cl)c3)ncnc2cc1O[C@H]1CCOC1 [Afatinib (BIBW2992)],-0.688 ± 0.67,-1.66
Oc1ccc(Nc2nc(-c3ccc(Cl)cc3)cs2)cc1,0.219 ± 0.2,-0.56
NC1(c2ccc(-c3nc4ccn5c(=O)[nH]nc5c4cc3-c3ccccc3)cc2)CCC1,-0.0746 ± 0.54,0.0391
